G9a inh = inhibitors of human histone lysine methyltransferase G9a | G9a H3K9 monomethylation, AlphaScreen, 2 h | 350,000 compounds, 8.8% hits | AID 504332 | Potency, µM (highest dose often 102 µM), without a hit: top-dose activity, negative = inhibition, actives largely listed as inhibitors | Q96KQ7; also: potency is read from the fitted curve at half-maximal effect; % is scaled to controls: 0 for no effect and ±100 for the full control effect; nearly all actives have a fitted effect of over 75% in size
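Readings reflect AlphaScreen signal from monomethyl-H3K9 antibody detection. HMT at 20 nM; substrate b-H3K9 500 nM; cofactor SAM 20 uM; 2 h RT reaction; compounds tested as titrations in qHTS with 15 min preincubation.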
JMJD2A Tudor = inhibitors of human JMJD2A Tudor domain; 390,000 compounds, 4.4% hits; Potency, µM (top dose mostly 114 µM), for the others: at the highest dose activity change, negative = inhibition, most hits filed as inhibitors; AID 504339; AlphaScreen JMJD2A-Tudor / H3K4me3 peptide binding; O75164; also: potency is read from the fitted curve at half-maximal effect; % is scaled to controls: 0 for no effect and ±100 for the full control effect; nearly all actives have a fitted effect of over 50% in size
L3MBTL1 block = inhibitors of human L3MBTL1; AID 485360; Q9Y468; AlphaScreen L3MBTL1–H3K9me1 peptide binding; Potency, µM (doses to about 57.1 µM), inactives show at the top dose activity, negative = inhibition, usual class: inhibitors; 230,000 compounds, 0.66% hits; also: potency is read from the fitted curve at half-maximal effect; % is scaled to controls: 0 for no effect and ±100 for the full control effect; nearly all actives have a fitted effect of over 60% in size
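AlphaScreen proximity signal between nickel-chelate acceptor and streptavidin donor beads (final 10 ug/mL) reports binding of 50 nM L3MBTL1 to 75 nM biotin-H3 K9me1 peptide; complex incubated with compounds 30 min at room temperature; cefsulodin titration as control.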
BAZ2B block = blocks human BAZ2B | Q9UIF8 | AlphaScreen BAZ2B-H3K14Ac peptide displacement | Potency, µM (series often up to 114 µM), inactives show top-dose activity change, negative = inhibition, hits mostly inhibitors | 360,000 compounds, 4.4% hits | AID 504333; also: potency is read from the fitted curve at half-maximal effect; % is scaled to controls: 0 for no effect and ±100 for the full control effect; nearly all actives have a fitted effect of over 60% in size
Target sequence (Q9UIF8 whole entry, looked up): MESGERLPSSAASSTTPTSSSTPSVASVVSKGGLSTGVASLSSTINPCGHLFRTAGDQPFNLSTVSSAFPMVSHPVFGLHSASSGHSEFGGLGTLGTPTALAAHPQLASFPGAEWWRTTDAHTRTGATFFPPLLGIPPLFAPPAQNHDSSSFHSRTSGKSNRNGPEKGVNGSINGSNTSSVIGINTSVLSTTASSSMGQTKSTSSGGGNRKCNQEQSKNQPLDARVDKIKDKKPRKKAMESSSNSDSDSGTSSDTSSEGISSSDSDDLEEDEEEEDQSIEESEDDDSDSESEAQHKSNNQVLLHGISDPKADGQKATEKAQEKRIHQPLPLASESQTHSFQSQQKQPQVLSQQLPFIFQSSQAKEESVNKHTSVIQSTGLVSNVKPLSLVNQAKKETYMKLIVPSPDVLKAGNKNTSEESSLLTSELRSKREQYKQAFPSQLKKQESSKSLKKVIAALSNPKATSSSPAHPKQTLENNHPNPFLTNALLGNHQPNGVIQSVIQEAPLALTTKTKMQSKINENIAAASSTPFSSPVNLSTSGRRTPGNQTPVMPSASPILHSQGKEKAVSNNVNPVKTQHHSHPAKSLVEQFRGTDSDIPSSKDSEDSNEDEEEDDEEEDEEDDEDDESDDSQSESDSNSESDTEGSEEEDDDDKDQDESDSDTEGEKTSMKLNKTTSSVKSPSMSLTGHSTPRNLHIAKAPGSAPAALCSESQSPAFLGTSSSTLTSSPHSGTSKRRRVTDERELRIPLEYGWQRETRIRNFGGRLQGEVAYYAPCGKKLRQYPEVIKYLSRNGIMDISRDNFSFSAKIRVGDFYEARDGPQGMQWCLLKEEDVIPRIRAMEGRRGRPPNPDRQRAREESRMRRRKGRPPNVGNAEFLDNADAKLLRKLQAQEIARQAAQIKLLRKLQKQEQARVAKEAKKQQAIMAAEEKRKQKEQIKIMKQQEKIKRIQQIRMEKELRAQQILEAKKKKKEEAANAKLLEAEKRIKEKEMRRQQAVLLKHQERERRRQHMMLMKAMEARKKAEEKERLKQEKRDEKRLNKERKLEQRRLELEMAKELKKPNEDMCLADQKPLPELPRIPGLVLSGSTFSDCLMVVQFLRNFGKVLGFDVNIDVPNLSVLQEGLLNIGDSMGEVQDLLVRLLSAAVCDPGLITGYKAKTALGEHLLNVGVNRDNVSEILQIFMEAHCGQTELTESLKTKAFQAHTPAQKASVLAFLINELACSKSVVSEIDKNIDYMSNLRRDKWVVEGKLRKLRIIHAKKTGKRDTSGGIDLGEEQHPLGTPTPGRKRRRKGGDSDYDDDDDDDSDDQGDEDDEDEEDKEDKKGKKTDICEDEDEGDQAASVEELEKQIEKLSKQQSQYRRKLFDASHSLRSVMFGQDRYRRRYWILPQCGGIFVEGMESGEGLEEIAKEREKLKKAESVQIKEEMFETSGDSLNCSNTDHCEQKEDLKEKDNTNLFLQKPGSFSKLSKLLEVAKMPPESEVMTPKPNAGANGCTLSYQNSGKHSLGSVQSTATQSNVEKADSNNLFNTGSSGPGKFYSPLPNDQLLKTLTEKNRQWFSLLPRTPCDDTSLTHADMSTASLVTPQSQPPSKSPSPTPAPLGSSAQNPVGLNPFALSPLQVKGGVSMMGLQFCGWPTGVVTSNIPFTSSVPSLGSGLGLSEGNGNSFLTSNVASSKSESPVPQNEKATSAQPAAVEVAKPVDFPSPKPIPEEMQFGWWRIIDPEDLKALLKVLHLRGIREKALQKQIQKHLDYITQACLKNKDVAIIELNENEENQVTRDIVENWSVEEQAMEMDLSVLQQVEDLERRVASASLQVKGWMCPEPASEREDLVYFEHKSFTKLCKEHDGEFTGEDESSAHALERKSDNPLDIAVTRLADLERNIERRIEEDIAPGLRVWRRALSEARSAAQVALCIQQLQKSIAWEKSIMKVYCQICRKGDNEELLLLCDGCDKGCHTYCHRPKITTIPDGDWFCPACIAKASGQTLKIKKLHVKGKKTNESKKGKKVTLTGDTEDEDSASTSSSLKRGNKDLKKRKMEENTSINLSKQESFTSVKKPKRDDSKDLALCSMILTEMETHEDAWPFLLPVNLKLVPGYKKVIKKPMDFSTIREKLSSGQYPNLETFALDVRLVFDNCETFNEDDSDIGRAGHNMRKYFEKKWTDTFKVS
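Compounds, titrated to a top concentration of 110 uM, were incubated 30 min at room temperature with preformed BAZ2B/acetyl-K14 H3 peptide complex (50 nM each). Proximity signal was measured by AlphaScreen after 20 min with beads.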
HP1b binding inh = inhibitors of HP1-beta chromodomain binding to methylated histone tails. Potency, µM (highest dose often 114 µM), for the others: at the highest dose activity change, negative = inhibition, hits mostly inhibitors. AID 540317. AlphaScreen HP1-beta / biotin-H3K9me3 peptide binding. 390,000 compounds, 0.56% hits; also: potency is read from the fitted curve at half-maximal effect; nearly all actives have a fitted effect of over 70% in size
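AlphaScreen: HP1-beta (50 nM) preformed 30 min with biotin-H3(1-18)K9me3 peptide (50 nM) in PBS pH 7.4, 0.01% Tween-20. Compound added for 30 min at RT, then streptavidin donor/nickel chelate acceptor beads (10 ug/mL) for 30 min.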
PI5P4Ka inh = PI5P4K alpha (human) kinase inhibition. PI5P4Kalpha enzyme, ADP-Glo luminescence, 60 min; hits give low values. P48426. 330,000 compounds, 1.2% hits. AID 652105. max response, %; active = max response of -50% or lower; inconclusive = between -30% and -50%; inactive = -30% or higher; also: value at the top dose of about 77 µM; % is scaled to controls: 0 for no effect and ±100 for the full control effect
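Human PI5P4Kalpha with substrate in 0.038 M HEPES pH 7.4, 0.28 mM EGTA, 0.1% CHAPS, 5% DMSO; reaction started with 5 microM ATP (final), 60 min at room temperature. ADP formed read by ADP-Glo luminescence.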
* = called active by the depositor; ? = inconclusive; . = no result shown; [ ] = dose if it differs, or a comment. Hits are enriched below; roughly 11% of the tested compounds scored in any of these assays. Unless noted, calls follow the shape of the dose curve; as a rule, active = well fitted inhibition curve with a large enough effect; inconclusive = small, poorly fitted or top-dose-only effect; inactive = no such curve, though single readings can be large or run the other way.

SMILES	G9a inh	JMJD2A Tudor	L3MBTL1 block	BAZ2B block	HP1b binding inh	PI5P4Ka inh
Cc1ccc(Nc2cc(C)nc3ncnn23)cc1	71µM*	-13%	-11%	-18%	28%	-6
CCOc1ccc(N(C)C(=O)C2CCN(S(=O)(=O)c3c(C)noc3/C=C/c3ccc(C)cc3)CC2)cc1	-36%[59 µM]	-21%	.	-17%	4%[57 µM]	.
C=CCn1c(=O)n(C2OC(CO)C(O)C2O)c2nc(N)[nH]c(=O)c21 (stereo unspecified)	-25%[12.7 µM]	.	.	.	.	.
COCCNC(=O)COc1ccc(OCCNC[C@H](O)COc2ccccc2)cc1	29%[59 µM]	.	.	.	.	.
CCN1C(=O)/C(=C\N2CCN(C)CC2)SC1=S	-28%	-19%	0%	-32%	24%	-5
COc1cc(C(C)=O)ccc1OCCN1CCC(Cc2ccccc2)CC1	?	1.6µM*	0%[11.4 µM]	32µM*	45µM*	-2
C=CCN(C(=O)Cn1c(C(=O)OC)cc2oc(C)cc21)c1ccccc1	45µM*	-13%	-11%	4%	-2%	.
O=C(COC(=O)c1ccc(NS(=O)(=O)c2cccs2)cc1)NCc1ccco1	?	-29%[11.4 µM]	.	32µM*	-21%	-72*
c1ccc(Nc2ccccc2)cc1	?	-13%	6%	-2%	28%	-2
CCOCCCNCc1ccc(OC)cc1	-21%[12.7 µM]	4µM*	.	?	-30%	.
COc1ccc(C(=O)N(Cc2ccco2)Cc2cccs2)cc1	.	-28%	.	.	51%	.
CCOc1ccc(/C=C/c2[nH]c(=O)[nH]c(=O)c2[N+](=O)[O-])cc1	?	-7%	3%	-32%	1%	?
CSCCOC(=O)COc1ccc(/C=N/NC(=O)c2nn(C)cc2Cl)cc1	40µM*	-1%	?	-5%	26%	-3
O=C(CSc1nnc(-c2cc3ccccc3cc2O)n1Cc1ccco1)c1ccc(F)cc1	?	?	-8%	-21%	?	.
Cc1ccc(NS(=O)(=O)c2ccccc2F)cc1S(=O)(=O)N1CCCCC1	22%[2.33 µM]	-8%	-2%	5%	40%	-7
CN1CCN(c2ccc(NC(=O)c3ccc4ccccc4c3)cc2)CC1	8%	-22%	.	?	9%[57 µM]	-17
CCOc1ccc(CCNC(=O)c2oc3c(c2C)-c2[nH]ncc2CC3)cc1OCC	45µM*	-26%	?	-6%	8%	-10
O=C1C(CCCNC(=S)NCc2ccccc2)NC(=S)N1Cc1ccccc1 (stereo unspecified)	50µM*	-31%	-9%	?	-3%	1
CCN(CC)C(=O)CSc1nc2cc3c(cc2c(=O)n1Cc1ccc(OC)cc1)OCO3	?	79µM*	.	56µM*	18%	1
O=[N+]([O-])c1cccc(S(=O)(=O)Nc2ccc(S(=O)(=O)Nc3nccs3)cc2)c1	.	-12%	.	.	10%	0
CC(=O)OC1=C(C#N)Cn2ccc3cccc1c32	11µM*	.	1%	-12%	.	.
CN(C)c1ccc(Nc2nc(N)c3ccccc3n2)cc1	10µM*	40µM*	?	14µM*	32µM*	?
COc1ccc(S(=O)(=O)n2oc(=O)cc2-c2ccccc2)cc1OC	?	35µM*	.	56µM*	4%	-7
O=C(NC1CCCCCC1)c1ccc(Br)o1	-17%	-1%	.	0%	29%	1
O=c1[nH]c(-c2ccccc2)c(-c2ccccc2)o1	45µM*	-18%	.	-30%	22%	2
SMILES	G9a inh	JMJD2A Tudor	L3MBTL1 block	BAZ2B block	HP1b binding inh	PI5P4Ka inh
CC(Oc1ccc(F)cc1)C(=O)Nc1cc(S(=O)(=O)N2CCCCC2)ccc1N1CCOCC1 (stereo unspecified)	13µM*	-18%	1%	0%	4%	-2
C=CCNC(=S)N/N=C(\C)c1ccccn1	-2%	45µM*	.	4.5µM*	31%	.
N#Cc1nc(-c2ccccc2Cl)oc1NCc1ccco1	?	?	-3%	50µM*	-30%	.
COc1ccccc1N1CCN(/N=C/c2ccc(O)c(O)c2)CC1	-120%[12.7 µM]	22µM*	-17%	50µM*	28µM*	-1
Cn1c(=O)c2c(SCC(=O)NCc3ccco3)nc(-c3ccccc3Cl)nc2n(C)c1=O	54%	-22%	.	-14%	3%	?
CN1CCN(S(=O)(=O)c2ccc(C#N)cc2)C(c2ccccc2)C1 (stereo unspecified)	?	8%	6%	-4%	46%	1

Screens (PubChem BioAssay)
